Source: PubChem
G9a block = qHTS Assay for Inhibitors of Histone Lysine Methyltransferase G9a; G9a H3K9 monomethylation, AlphaScreen, 2 h; Histone-lysine N-methyltransferase EHMT2 (Homo sapiens), Q96KQ7; Potency, µM (top dose mostly 102 µM), without a hit: top-dose activity, negative = inhibition, most hits filed as inhibitors; 350,000 compounds, 8.8% hits; also: % is scaled to controls: 0 for no effect and ±100 for the full control effect; nearly all actives have a fitted effect of over 75% in size
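Signal arises when biotinylated H3K9 peptide, once monomethylated, bridges streptavidin donor and antibody-captured acceptor beads. Enzyme at 20 nM was preincubated 15 min with test compounds; peptide 500 nM and SAM 20 uM then reacted for 2 h.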
JMJD2A Tudor = qHTS Assay for Inhibitors of JMJD2A-Tudor Domain; AlphaScreen JMJD2A-Tudor / H3K4me3 peptide binding; Potency, µM (doses to about 114 µM), for inactives: at the highest dose activity change, negative = inhibition, most hits filed as inhibitors; 390,000 compounds, 4.4% hits; AID 504339, 2011; also: % is scaled to controls: 0 for no effect and ±100 for the full control effect; nearly all actives have a fitted effect of over 50% in size
Target sequence (O75164 whole entry, looked up, the tested form may be a part): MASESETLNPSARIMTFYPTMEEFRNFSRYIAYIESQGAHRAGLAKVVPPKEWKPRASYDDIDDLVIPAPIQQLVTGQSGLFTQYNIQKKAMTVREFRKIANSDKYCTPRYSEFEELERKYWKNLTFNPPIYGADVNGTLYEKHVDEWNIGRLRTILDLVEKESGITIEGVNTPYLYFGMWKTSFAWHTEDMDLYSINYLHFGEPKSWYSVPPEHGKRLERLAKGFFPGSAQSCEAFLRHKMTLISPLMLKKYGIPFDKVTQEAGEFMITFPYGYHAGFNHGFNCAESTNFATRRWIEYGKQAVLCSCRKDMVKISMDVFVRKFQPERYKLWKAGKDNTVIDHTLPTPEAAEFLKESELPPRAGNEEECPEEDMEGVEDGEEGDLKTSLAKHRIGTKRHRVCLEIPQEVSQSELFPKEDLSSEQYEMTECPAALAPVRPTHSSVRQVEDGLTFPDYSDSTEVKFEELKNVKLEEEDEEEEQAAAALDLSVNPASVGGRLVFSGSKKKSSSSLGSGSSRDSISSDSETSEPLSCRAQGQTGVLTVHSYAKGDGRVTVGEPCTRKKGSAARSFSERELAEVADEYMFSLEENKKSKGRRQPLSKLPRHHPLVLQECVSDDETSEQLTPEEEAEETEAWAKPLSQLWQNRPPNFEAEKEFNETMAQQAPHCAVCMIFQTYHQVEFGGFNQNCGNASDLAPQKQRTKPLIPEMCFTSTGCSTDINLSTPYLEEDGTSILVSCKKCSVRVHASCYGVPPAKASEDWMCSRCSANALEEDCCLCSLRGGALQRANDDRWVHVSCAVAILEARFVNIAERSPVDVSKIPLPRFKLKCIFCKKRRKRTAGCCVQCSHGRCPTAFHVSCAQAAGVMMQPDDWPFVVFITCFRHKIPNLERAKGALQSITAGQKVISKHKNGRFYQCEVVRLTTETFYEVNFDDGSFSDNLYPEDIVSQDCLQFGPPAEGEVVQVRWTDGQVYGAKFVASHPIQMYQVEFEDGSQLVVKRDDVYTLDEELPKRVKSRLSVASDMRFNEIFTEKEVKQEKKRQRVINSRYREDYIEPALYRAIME
Sfp inh = qHTS Assay for Inhibitors of Bacillus subtilis Sfp phosphopantetheinyl transferase (PPTase); 4'-phosphopantetheinyl transferase ffp (Bacillus subtilis), Q9F4F7; 310,000 compounds, 3.5% hits; Potency, µM, without a hit: largest response in the series, negative = inhibition, hits mostly inhibitors; Biochemical Sfp PPTase activity, qHTS;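 also: the enzyme is Sfp with the accession as filed and its product quenches rhodamine fluorescence; 0% = enzyme reaction without inhibitor and -100% = no enzyme wells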
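Fluorescence-quenching assay: 15 nM Sfp-PPTase preincubated 15 min at room temperature with compound, then 5 uM rhodamine-CoA and 12.5 uM BHQ-2-labelled YbbR peptide added. Fluorescence (ex 525/em 598 nm) read at start and after 30 min; difference gives rate.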
L3MBTL1 block = qHTS Assay for the Inhibitors of L3MBTL1; Potency, µM (top dose mostly 57.1 µM), for the others: at the top dose activity, negative = inhibition, actives largely listed as inhibitors; 230,000 compounds, 0.66% hits; AlphaScreen L3MBTL1–H3K9me1 peptide binding; AID 485360, 2010; Lethal(3)malignant brain tumor-like protein 1 (Homo sapiens), Q9Y468; also: % is scaled to controls: 0 for no effect and ±100 for the full control effect; nearly all actives have a fitted effect of over 60% in size
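L3MBTL1 (50 nM) pre-complexed 30 min with biotinylated H3(1-15)K9me1 peptide (75 nM), then compounds added for 30 min at room temperature; AlphaScreen streptavidin donor/nickel chelate acceptor beads (10 ug/mL final) read after 30 min dark incubation.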
BAZ2B inh = qHTS Assay for Inhibitors of BAZ2B | AlphaScreen BAZ2B-H3K14Ac peptide displacement | 360,000 compounds, 4.4% hits | AID 504333, 2011 | Potency, µM (top dose mostly 114 µM), for inactives: top-dose activity change, negative = inhibition, usual class: inhibitors; also: % is scaled to controls: 0 for no effect and ±100 for the full control effect; nearly all actives have a fitted effect of over 60% in size
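AlphaScreen luminescence quantifies BAZ2B engagement of H3K14Ac peptide; the protein and biotinylated peptide are both at 50 nM final, buffer PBS pH 7.4 with 0.01% Tween-20, all steps at room temperature.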
HP1b binding inh = HTS for Inhibitors of HP1-beta Chromodomain Interactions with Methylated Histone Tails. Potency, µM (doses to about 114 µM), for inactives: top-dose activity change, negative = inhibition, actives largely listed as inhibitors. AlphaScreen HP1-beta / biotin-H3K9me3 peptide binding. 390,000 compounds, 0.56% hits; also: nearly all actives have a fitted effect of over 70% in size
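HP1-beta protein (50 nM final) preincubated 30 min at room temperature with biotinylated H3(1-18)K9me3 peptide (50 nM) in PBS pH 7.4, 0.01% Tween-20, then compound added for 30 min. AlphaScreen streptavidin donor/nickel chelate acceptor beads (10 ug/mL final), 30 min dark, luminescence read.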
Starred values were filed as active, the others as inactive; u = inconclusive; x = no result shown; ! = a repeat was not active; [ ] = remark or other dose. An excerpt weighted towards active compounds, which were near 12% of everything screened. Calls follow the shape of the dose curve; as a rule, active = well fitted curve in the direction sought with a large enough effect; inconclusive = small, poorly fitted or top-dose-only effect, or another doubt; inactive = no such curve, though single readings can be large; an effect the other way counts as inactive or inconclusive. Potency is read from the fitted curve at half-maximal effect.

SMILES	G9a block	JMJD2A Tudor	Sfp inh	L3MBTL1 block	BAZ2B inh	HP1b binding inh
COc1ccc(C(=O)O)cc1Nc1nc2ccc(C)cc2n2cnnc12	-19.6%[59 µM]	-3.6%	x	x	0.6%	18.3%
COc1ccc(NC(=O)CSc2nncn2C)cc1	-2.6%[2.33 µM]	-4.1%	3.7%	x	6.3%	35.8%
CC(=O)N1CCC(=NNc2ccnc3cc(Cl)ccc23)CC1	28.2µM*	-13.9%	1.6%	-11.2%	u	41.8%
COc1ccc(-n2nc(C(=O)NCC(=O)Nc3cccc(Cl)c3)c3ccccc3c2=O)cc1OC	8.1%	-33.5%	56.2µM*	x	3.2%	10.4%
O=C(Cn1nc(-c2ccco2)ccc1=O)Nc1ccc(Cl)c(Cl)c1	u	-8.1%	56.2µM*	x	-18.7%	u
CCCn1nnnc1NCc1ccc(N2CCCC2)cc1	3.55µM*	-32.1%	1.1%	10.2%[11.4 µM]	-3.3%	12.1%
CCN(CC)c1ccc(NC(=S)NC(=O)c2cccs2)cc1	x	17.8µM*	u	u	10µM*	u
CCC(c1nnnn1CCc1ccccc1)N1CCN(c2ccc(OC)cc2)CC1 (stereo unspecified)	11.2µM*	-32.8%	1.6%	-1.5%	u	-4.9%
CCOc1cc(-c2nnc(SCC(=O)Nc3ccc(F)c(F)c3)nc2-c2ccc(OC)c(OCC)c2)ccc1OC	12.6µM*	-16.2%	x	x	u	23.4%
Cc1ccc(NC(=O)CSCC(=O)Nc2ccc(N3CCOCC3)cc2N2CCOCC2)cc1	50.1µM*	-19.2%	x	3.2%	8.9%	7.2%
CCOc1ccc(C(=O)NCC(c2ccco2)S(=O)(=O)c2ccc(C)cc2)cc1 (stereo unspecified)	u	-20.5%	x	x	-20.5%	28.2%
Cc1ccc(-c2nc3ccccc3nc2NN)cc1	35.5µM*	-30.0%	14.1µM*	8.9%	-17.4%	19.6%
CCC1CCc2c(sc(N)c2C(N)=O)C1 (stereo unspecified)	x	u	x	x	x	-17.4%
Cc1c(C(=O)N2CCN(c3ncccn3)CC2)oc2c(Cl)cccc12	9.7%	u	x	5.0%	11.7%	48.9%
CN1C2C=C3C(C#N)=C(N)C(C#N)(C#N)[C@H](c4c(F)cccc4F)[C@H]3C1CC2 (stereo partly specified)	50.1µM*	-22.1%	8.6%	4.1%	u	30.3%
CCOC(=O)c1ccc2c(c1)[C@@H]1C=CC[C@@H]1[C@H](c1cccc(OC)c1OC)N2	-32.2%[59 µM]	-19.0%	x	x	-8.7%	10.6%
COc1ccc(C2CC(=O)c3cc(-c4nc(-c5ccc(Cl)cc5)c(C)s4)c(=O)[nH]c3C2)cc1 (stereo unspecified)	-2.9%[59 µM]	-8.9%	x	x	1.0%	42.2%
O=[N+]([O-])c1ccc(N/N=C/c2cccc(O)c2O)c(S(=O)(=O)N2CCOCC2)c1	35.5µM*	-20.7%	-6.0%	-8.6%	u	1.0%
Cc1cc(N2CCN(C)CC2)nc2ccc(NC(=S)NCCCN3CCc4ccccc4C3)cc12	39.8µM*	-26.4%	7.6%	x	u	-7.5%
CCN(CC)S(=O)(=O)c1ccc2c(c1)N(CC(=O)Nc1ccc(Cl)cc1)C(=O)C1CCCN21 (stereo unspecified)	u	-13.6%	x	x	-14.8%	30.5%
CCCCn1c(C)cc2c(c1=O)C1O[C@](c3ccc(OC)cc3)(Cc3cc(OC)c(OC)cc31)O2	-4.5%[2.33 µM]	x	-11.7%	x	-33.7%[22.9 µM]	x
NC(=S)N/N=C/c1ccc(-c2ccc(Cl)c(Cl)c2)o1	-35.3%[59 µM]	-28.5%	44.7µM*	x	u	3.3%
CCC(NC(=O)Nc1ccc(OC)c(OC)c1)c1c(-n2cccc2)sc2c1CCN(C)C2 (stereo unspecified)	u	u	x	x	50.1µM*	u
O=C(O)C1C2C=CC(C2)C1C(=O)N1CCc2ccccc21 (stereo unspecified)	0.3%[12.7 µM]	-15.8%	-5.0%	-1.4%[11.4 µM]	4.6%	20.2%
COC(=O)c1ccc2c(=O)[nH]c(CN3c4ccccc4CC3C)nc2c1 (stereo unspecified)	11.2µM*	-30.0%	-20.2%	1.2%	-28.9%	8.0%
SMILES	G9a block	JMJD2A Tudor	Sfp inh	L3MBTL1 block	BAZ2B inh	HP1b binding inh
Cc1cccc(OCCSc2nc3ccc(NC(=O)c4cccs4)cc3s2)c1	19.1%[59 µM]	-8.9%	x	x	u	56.6%
Cc1noc(NS(=O)(=O)c2ccc(NC(=O)Cc3ccc([N+](=O)[O-])cc3)cc2)c1C	x	-33.6%	8.0%	x	u	39.3%
COc1cccc(-n2cc(C(=O)Nc3cccc(C(F)(F)F)c3)c3ccccc3c2=O)c1	u	-31.2%	x	x	u	24.7%
COC(=O)c1ccc2c(c1)N(Cc1ccc(F)cc1)C(=O)c1ccccc1S2	3.1%[59 µM]	1.9%	x	x	3.4%	62.8%
O=C(O)Cc1c[nH]c2ccc(O)cc12	23.8µM*!	-9.4%	x	x	x	29.7%
CCOc1ccc(OCC)c(S(=O)(=O)NCc2ccccn2)c1	-24.9%[59 µM]	89.1µM*	-22.0%	2.0%	-6.1%	9.0%
NC(Cc1ccc(Oc2ccc(O)cc2)cc1)C(=O)O (stereo unspecified)	6.4%	x	-0.2%	-0.8%	6.1%	x
CCCCCCCC/C=C\CCCCCCCC(=O)N[C@@H](CO)Cc1ccc(O)cc1	x	x	44.2%	x	x	x
O=S(=O)(NCc1csc(-c2ccccc2)n1)c1ccccc1	2.4%[59 µM]	-4.0%	x	x	6.4%	14.3%
COc1ccc2[nH]cc(CCNc3nc(-c4ccccc4OC)nc4ccccc34)c2c1	-2.8%[0.501 µM]	x	-24.1%	x	x	x
CC1(C)CC(=O)/C(=C(\O)Cc2ccccc2)C(=NCCCCCC(=O)O)C1	0.1%[59 µM]	-2.1%	1.5%	11.1%	9.6%	13.2%
Cc1ccccc1Nc1nc(N)nc(COC(=O)/C=C/c2ccco2)n1	50.1µM*	-26.1%	-29.0%	-17.0%	u	9.6%
CCc1ccc(C(=O)c2c(N)c(-c3nc(-c4ccc5c(c4)OCO5)cs3)c3ccccn23)cc1	6.5%[59 µM]	-13.8%	x	x	3.9%	14.1%
c1ccc2c(-c3nc(-c4ccncc4)no3)cccc2c1	29.2%[12.7 µM]	7.6%	10µM*	22.5%	74.5%	127.7%
C=CCc1ccc(OCC(O)CN2CCN(Cc3ccc(Cl)cc3)CC2)c(OC)c1 (stereo unspecified)	50.1µM*	-20.2%[57.1 µM]	-23.8%	-2.2%	u	11.6%
CCOc1cc(/C=N/Nc2nc(-c3cccc(S(=O)(=O)N4CCCC4)c3)cs2)ccc1O	35.5µM*	u	u	-14.3%	u	-6.7%
CC(=O)Nc1ccc(NC(=O)/C(=C/c2ccco2)NC(=O)c2ccccc2)cc1	x	-25.8%	17.8µM*	0.2%	-36.7%	-10.8%
Cc1ccccc1Nc1nc(-c2sc(NC(=O)c3ccccc3)nc2C)cs1	35.5µM*	x	25.1µM*	-3.5%	u	x
